# Source: PubChem BioAssay (National Center for Advancing Translational Sciences (NCATS))
# ELG1 repair inh: ELG1-dependent DNA repair inhibition; Potency, µM (titrated, usually from 46.1 µM), actives largely listed as inhibitors; hit rate 2.3% among 330,000; AID 504467; HEK293T ELG1-luciferase reporter, luminescence, 16 h; DNA damage induced by 5-fluorouridine; note: nearly all actives have a fitted effect of over 55% in size
#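 Quantitative HTS, concentration-response format. 2,000 cells/well co-treated with 5-fluorouridine and compound, 16 hr in 5% CO2 at 37 °C; ONE-Glo luminescence read after 30 min.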
# NPC1 prom act: NPC1 promoter activation; Potency, µM (doses to about 9.22 µM), actives largely listed as activators; Huh7 NPC1 promoter luciferase reporter, 24 h; AID 485313; hit rate 2.4% among 320,000; note: nearly all actives have a fitted effect of over 60% in size
#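 Cells: Huh7 expressing luciferase under the NPC1 promoter, 1500/well. Seeded 2 h, compound added, incubated 24 h at 37 °C. Luciferase reagent, 10 min ambient, then luminescence.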
# ELG1 genotoxic: induces genotoxicity in HEK293T cells with luciferase-tagged ELG1; HEK293T ELG1-luciferase reporter, luminescence, 16 h; Potency, µM (series often up to 46 µM), usual class: activators; hit rate 1.3% among 330,000; AID 504466; note: nearly all actives have a fitted effect of over 60% in size
#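 Quantitative HTS format in 1536-well plates. HEK293T ELG1-luciferase reporter cells receive test compound and are incubated 16 hr at 37 °C, 5% CO2; ONE-Glo added, 30 min room temperature, then luminescence read.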
# FLuc counter: inhibits or activates purified firefly luciferase, miR-21 counter-screen. purified FLuc, Km substrates, luminescence inhibition. Potency, µM (titrated, usually from 57.5 µM), usual class: inhibitors. P08659. hit rate 6.9% among 360,000. AID 588342; note: nearly all actives have a fitted effect of over 55% in size
# Target sequence (P08659 whole entry, looked up): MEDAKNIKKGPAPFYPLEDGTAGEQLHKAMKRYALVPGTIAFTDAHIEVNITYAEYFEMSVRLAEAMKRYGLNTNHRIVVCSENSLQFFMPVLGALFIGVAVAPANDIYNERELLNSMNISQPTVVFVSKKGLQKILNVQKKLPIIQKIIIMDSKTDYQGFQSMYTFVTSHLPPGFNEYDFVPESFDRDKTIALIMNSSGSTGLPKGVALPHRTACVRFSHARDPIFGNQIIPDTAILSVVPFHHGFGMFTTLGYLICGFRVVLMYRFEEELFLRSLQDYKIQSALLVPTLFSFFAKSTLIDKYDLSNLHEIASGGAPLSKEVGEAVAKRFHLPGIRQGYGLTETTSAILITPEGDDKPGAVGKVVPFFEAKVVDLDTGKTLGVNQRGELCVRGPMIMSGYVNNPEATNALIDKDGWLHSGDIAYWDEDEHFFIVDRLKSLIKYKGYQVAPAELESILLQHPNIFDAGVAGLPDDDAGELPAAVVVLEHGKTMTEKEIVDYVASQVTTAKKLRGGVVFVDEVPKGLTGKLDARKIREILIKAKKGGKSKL
#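 Biochemical qHTS of compounds, final roughly 60 µM downward over six points, against 10 nM purified firefly luciferase using Km concentrations of substrates (10 uM D-luciferin, 10 uM ATP) in Tris acetate pH 7.5 buffer; luminescence output.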
# Rab9 promoter act: Rab9 promoter activation. Huh7 Rab9 promoter-luciferase reporter, luminescence, 24 h. Potency, µM (highest dose often 9.22 µM), hits mostly activators. hit rate 2.8% among 320,000; note: nearly all actives have a fitted effect of over 60% in size
#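 Quantitative HTS format; Huh7 Rab9-luciferase reporter cells (1500/well) receive compound 2 h post-plating, incubate 24 h at 37 °C, then get luciferase reagent for 10 min before luminescence reading.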
# SMN2 splice enh: SMN2 splice variant enhancement. Potency, µM (top dose mostly 46.1 µM), usual class: activators. hit rate 2.8% among 210,000. AID 1458. HEK293 SMN2-luciferase splicing reporter, luminescence, 30-36 h; note: nearly all actives have a fitted effect of over 55% in size
#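 HEK293 cells carry an SMN2 minigene-luciferase reporter in which exon 7 inclusion puts luciferase in frame. Cells were seeded at 2000 cells/well, attached for 10-12 hours, then exposed to compounds for 30-36 hours at 37C before ONE-Glo luminescence.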
# Hits are given with their value; i = inactive; ? = inconclusive; nt = no result shown. Only some compounds are listed: those with a hit (about 9.2% of all), similar ones and a draw of the others. Calls come from the whole dose curve; as a rule, active = well fitted curve in the direction sought with a large enough effect; inconclusive = small, poorly fitted or top-dose-only effect, or another doubt; inactive = no such curve, though single readings can be large; an effect the other way counts as inactive or inconclusive.
SMILES,ELG1 repair inh,NPC1 prom act,ELG1 genotoxic,FLuc counter,Rab9 promoter act,SMN2 splice enh
Cc1cccc(-n2cc(CN(C)Cc3nccn3C)c(-c3cccc(F)c3)n2)c1,?,i,i,?,i,nt
CCOc1ccccc1N(CC(=O)Nc1ccc(OC)cc1OC)S(=O)(=O)c1ccccc1,16µM,i,i,i,i,nt
CCCc1nnc(-c2ccc(OC)cc2)o1,?,i,i,?,i,i
O=C(NCCN1C(=O)S/C(=C\c2ccc(Cl)cc2)C1=O)c1ccc(F)c(S(=O)(=O)N2CCOCC2)c1,?,?,?,i,?,i
O=C(CNC(=O)c1ccccc1Br)N/N=C/c1ccc(O)cc1,i,i,i,?,i,i
Cc1ccc2nc3ccc(N4CCCCCCC4)nn3c(=O)c2c1,?,?,i,5.36µM,?,?
C#CCn1cc(/C=N/NC(=O)COc2cccc3cccnc23)c2ccccc21,i,i,i,i,i,i
CCN(CC)S(=O)(=O)c1cccc(C(=O)Nc2ccc(Cl)cn2)c1,i,i,i,?,i,i
Cc1ccc2c(c1)nnn2C1CCN(S(=O)(=O)c2ccc(C(=O)N3CC(C)CC(C)C3)cc2)CC1 (stereo unspecified),21µM,i,i,i,i,nt
CCCCN1Cc2c(nc3cc(-c4ccco4)[nH]n3c2=O)C1=O,i,i,i,17µM,i,nt
COc1ccc(C)cc1NC(=O)NC1CCCCCCC1,i,i,i,15µM,i,nt
CC(Oc1ccc2c(=O)c(-c3ccc(Cl)cc3)c(C(F)(F)F)oc2c1)C(=O)O (stereo unspecified),i,i,i,i,i,nt
Fc1ccccc1-c1ccc(/C=N/Nc2nc3ccccc3[nH]2)o1,?,?,?,0.269µM,3.55µM,22.4µM
O=C(Nc1ccccc1)O/N=C(\c1ccccc1)c1ccccn1,?,i,i,i,i,i
O=C(O)C(=O)/C(=C\c1ccc(Cl)cc1)c1ccc2ccccc2n1,?,i,?,?,i,13µM
O=C1C(C=NCc2cccnc2)=C(O)c2ccccc21,?,i,2.1µM,1.9µM,?,nt
O=C1Nc2ccccc2/C1=N\N=C\c1ccc(O)c(O)c1,?,i,?,24µM,i,nt
Cc1ccc(-n2cc(-c3ccccc3)[nH]c2=O)cc1F,?,3.2µM,?,?,3.2µM,25µM
CNc1oc(/C=C/c2cccc(OC)c2)nc1C#N,?,i,21µM,15µM,i,nt
O=C(Nc1ccc(O)cc1)c1ccc2c(c1)C(=O)N(Cc1ccccc1)C2=O,i,i,i,i,i,nt
CCCCNC(=O)c1nn(C)c2c1CSc1ccccc1-2,nt,nt,nt,i,nt,nt
CCOc1ccc(C(=O)Nc2ccc3c(c2)OCCO3)cc1Br,nt,nt,nt,1.3µM,nt,16µM
Cc1ccc(C)c(NC(=O)c2ccc3c(=O)n4c(nc3c2)CCC4)c1,?,?,i,15µM,?,nt
Cc1ccc(NC(=O)c2sccc2C)cc1S(=O)(=O)N(C)C,i,i,i,19µM,i,i
CCOC(=O)c1cc2c(=O)c3cc(C)ccc3oc2nc1C,?,2.82µM,?,1.9µM,3.16µM,nt
SMILES,ELG1 repair inh,NPC1 prom act,ELG1 genotoxic,FLuc counter,Rab9 promoter act,SMN2 splice enh
CCCOC(=O)CSc1nnc2ccc3ccccc3n12,nt,nt,nt,9.53µM,nt,nt
O=S(=O)(c1cccc(F)c1)N1CCC(Oc2ccc(-n3cnnn3)cc2)CC1,nt,nt,nt,i,nt,i
O=c1c(Cc2c(F)cccc2Cl)c(O)ccn1CCCn1ccnc1,i,i,i,i,i,i
Cc1cc(C)c2c(=O)cc(C(=O)NCCc3ccc(S(N)(=O)=O)cc3)oc2c1,nt,nt,nt,i,nt,i
Cc1ccc(C(C)C)c(OCc2ccc(C(=O)Nc3ccc(S(N)(=O)=O)cc3C)o2)c1,nt,nt,nt,i,nt,i
O=C(CNS(=O)(=O)c1ccc(Cl)cc1)N1CCN(c2ccc(F)cc2)CC1,23µM,nt,i,nt,nt,nt
CCOc1ccc(S(=O)(=O)NC(C)(C)C)cc1-c1nc2c(C(C)(C)C)nn(C)c2c(=O)[nH]1,12µM,i,i,i,i,i
Cc1cc(O)cc2c(=O)c3ccccc3sc12,?,i,i,?,i,i
Cc1ccccc1NC(=O)CSc1nc(COc2ccccc2)nc2ccccc12,26µM,i,i,i,i,i
